Reference: PubChem BioAssay
The source made the active and inactive calls.

How the values were obtained:
[1] = small molecules captured by biotinylated probe aFSTL3 – biochemical, small-molecule microarray, fluorescence 635/667, stem cell growth factor project, primary screen (AID 1064); conditions: higher = more signal;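 further: measures binding of the biotinylated anti-FSTL3 antibody to printed compounds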
[2] = binders from COS7 lysate, DM2A8 probe, primary screen, torsin A project, cell lysate, small-molecule microarray, fluorescence 635/667 (AID 1065); conditions: higher = more signal, COS7 lysate expressing mutant human TOR1A
[3] = small molecules captured by biotinylated probe aFGF2 – biochemical, small-molecule microarray, fluorescence 635/667, stem cell growth factor project, primary screen (AID 1067); conditions: higher = more signal;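 further: measures binding of biotinylated aFGF2 protein to printed compounds on slides; z-score merges feature fluorescence and signal-to-noise across triplicate slides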
[4] = small molecules captured by biotinylated probe aFGF10 – biochemical, small-molecule microarray, fluorescence 635/667, stem cell growth factor project, primary screen (AID 1071); conditions: higher = more signal;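 further: score merges 667 nm spot intensity and signal to noise from triplicate slides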
[5] = molecular target: Neurogenic locus notch homolog protein 2 (Homo sapiens) (UniProt Q04721); assay: small molecules binding Notch2 protein – biochemical, small-molecule microarray, 635 nm fluorescence, stem cell growth factors, primary screen (AID 1073); conditions: higher = more signal
Chain of Neurogenic locus notch homolog protein 2 (Homo sapiens) (Q04721 whole entry, looked up, canonical isoform): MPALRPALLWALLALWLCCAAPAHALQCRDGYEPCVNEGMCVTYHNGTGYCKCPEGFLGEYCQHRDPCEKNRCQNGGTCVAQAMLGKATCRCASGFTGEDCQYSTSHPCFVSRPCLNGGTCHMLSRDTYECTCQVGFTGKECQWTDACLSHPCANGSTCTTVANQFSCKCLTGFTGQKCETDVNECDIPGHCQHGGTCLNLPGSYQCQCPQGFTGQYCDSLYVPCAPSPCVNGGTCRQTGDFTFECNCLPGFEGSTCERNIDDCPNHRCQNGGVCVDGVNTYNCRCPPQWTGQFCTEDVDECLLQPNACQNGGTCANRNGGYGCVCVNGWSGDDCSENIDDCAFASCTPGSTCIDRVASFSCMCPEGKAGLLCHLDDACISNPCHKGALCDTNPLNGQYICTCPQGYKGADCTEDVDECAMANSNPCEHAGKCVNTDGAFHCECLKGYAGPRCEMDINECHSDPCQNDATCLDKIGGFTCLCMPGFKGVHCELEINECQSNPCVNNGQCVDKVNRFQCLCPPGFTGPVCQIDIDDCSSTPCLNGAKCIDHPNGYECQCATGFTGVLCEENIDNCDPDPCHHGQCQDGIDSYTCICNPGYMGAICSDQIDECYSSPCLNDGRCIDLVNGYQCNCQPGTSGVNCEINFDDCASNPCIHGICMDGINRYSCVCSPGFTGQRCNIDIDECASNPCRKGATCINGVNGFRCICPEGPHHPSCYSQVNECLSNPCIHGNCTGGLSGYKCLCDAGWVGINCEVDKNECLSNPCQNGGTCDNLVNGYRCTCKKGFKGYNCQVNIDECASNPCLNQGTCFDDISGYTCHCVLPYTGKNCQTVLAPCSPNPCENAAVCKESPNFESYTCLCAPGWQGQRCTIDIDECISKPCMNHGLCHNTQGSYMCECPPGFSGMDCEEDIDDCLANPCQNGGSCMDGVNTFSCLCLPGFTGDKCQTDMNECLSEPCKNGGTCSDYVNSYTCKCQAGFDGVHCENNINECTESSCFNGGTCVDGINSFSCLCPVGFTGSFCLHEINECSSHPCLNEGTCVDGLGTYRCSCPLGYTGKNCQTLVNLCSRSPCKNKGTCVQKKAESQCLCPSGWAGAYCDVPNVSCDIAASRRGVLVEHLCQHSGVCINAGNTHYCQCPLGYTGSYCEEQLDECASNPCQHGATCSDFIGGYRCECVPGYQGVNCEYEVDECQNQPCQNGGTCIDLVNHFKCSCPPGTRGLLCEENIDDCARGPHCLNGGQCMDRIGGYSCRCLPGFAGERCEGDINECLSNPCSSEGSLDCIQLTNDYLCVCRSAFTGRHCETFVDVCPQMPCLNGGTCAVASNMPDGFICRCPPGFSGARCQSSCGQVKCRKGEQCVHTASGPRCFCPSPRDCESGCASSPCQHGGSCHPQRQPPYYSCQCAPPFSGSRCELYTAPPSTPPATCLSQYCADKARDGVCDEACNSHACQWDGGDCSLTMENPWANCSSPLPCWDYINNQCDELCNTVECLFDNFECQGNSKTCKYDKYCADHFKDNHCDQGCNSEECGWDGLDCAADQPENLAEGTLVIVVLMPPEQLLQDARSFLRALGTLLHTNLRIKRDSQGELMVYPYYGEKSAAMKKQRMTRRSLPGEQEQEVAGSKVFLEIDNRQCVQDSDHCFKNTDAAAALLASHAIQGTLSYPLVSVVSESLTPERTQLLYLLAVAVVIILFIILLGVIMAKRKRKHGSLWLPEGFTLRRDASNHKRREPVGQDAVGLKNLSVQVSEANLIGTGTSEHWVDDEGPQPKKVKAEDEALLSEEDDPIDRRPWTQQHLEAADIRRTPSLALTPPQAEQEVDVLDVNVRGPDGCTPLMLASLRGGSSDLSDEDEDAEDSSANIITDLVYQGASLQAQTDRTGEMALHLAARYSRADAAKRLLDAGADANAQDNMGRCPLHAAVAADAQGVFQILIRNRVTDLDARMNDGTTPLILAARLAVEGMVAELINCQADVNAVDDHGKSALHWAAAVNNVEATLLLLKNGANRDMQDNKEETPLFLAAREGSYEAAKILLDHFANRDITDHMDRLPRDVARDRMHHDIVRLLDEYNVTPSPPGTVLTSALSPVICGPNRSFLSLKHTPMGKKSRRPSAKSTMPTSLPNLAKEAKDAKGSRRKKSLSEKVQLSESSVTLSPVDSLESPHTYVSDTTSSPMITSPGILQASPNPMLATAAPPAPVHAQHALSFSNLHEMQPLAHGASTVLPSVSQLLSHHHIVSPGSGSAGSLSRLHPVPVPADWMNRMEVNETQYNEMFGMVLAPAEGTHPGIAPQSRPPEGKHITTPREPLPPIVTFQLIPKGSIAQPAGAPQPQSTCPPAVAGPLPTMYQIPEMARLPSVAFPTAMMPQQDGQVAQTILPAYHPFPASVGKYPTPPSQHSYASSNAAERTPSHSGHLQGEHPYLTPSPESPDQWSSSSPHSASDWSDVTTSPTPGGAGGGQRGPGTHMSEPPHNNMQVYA

[6] = molecular target: Pro-neuregulin-1, membrane-bound isoform (Homo sapiens) (UniProt Q02297); assay: small molecules binding neuregulin-1 protein – biochemical, small-molecule microarray, fluorescence 635/667, psychiatric disease protein project, primary screen (AID 1075); conditions: NRG1 binding, 635 nm fluorescence, higher = more signal;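 further: score combines 667 nm spot fluorescence with signal to noise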
Chain of Pro-neuregulin-1, membrane-bound isoform (Homo sapiens) (Q02297 whole entry, looked up, the tested form may be a part, canonical isoform): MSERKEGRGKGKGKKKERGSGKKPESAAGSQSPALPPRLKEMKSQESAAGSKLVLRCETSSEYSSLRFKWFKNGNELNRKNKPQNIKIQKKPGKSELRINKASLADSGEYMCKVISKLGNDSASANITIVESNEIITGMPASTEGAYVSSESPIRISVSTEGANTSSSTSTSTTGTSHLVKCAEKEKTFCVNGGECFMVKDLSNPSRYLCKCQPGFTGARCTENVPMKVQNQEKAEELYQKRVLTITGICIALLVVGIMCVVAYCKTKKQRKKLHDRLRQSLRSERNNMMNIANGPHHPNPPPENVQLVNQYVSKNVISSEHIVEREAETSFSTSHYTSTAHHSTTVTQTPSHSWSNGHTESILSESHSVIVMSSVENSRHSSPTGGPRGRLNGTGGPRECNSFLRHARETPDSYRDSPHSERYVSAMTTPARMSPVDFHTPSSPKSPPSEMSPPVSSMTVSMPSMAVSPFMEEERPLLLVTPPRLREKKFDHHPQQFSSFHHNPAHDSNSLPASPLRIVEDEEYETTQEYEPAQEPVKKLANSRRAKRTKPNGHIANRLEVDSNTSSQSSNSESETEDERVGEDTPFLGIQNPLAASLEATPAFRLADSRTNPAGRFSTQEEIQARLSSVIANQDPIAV

[7] = test system: Neuregulin-1 EGF-like domain; assay: small molecules binding NRG1 EGF domain – biochemical, small-molecule microarray, 635 nm fluorescence, primary screen (AID 1081); conditions: higher = more signal;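 further: binding of the protein to compounds printed on small-molecule microarray slides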
[8] = FRG1 expression reporter modulators in myotubes – cell-based, C2C12 myotubes, firefly/Renilla luciferase, luminescence, FRG1 inhibition for FSHD, primary screen (AID 1084); conditions: FRG1 promoter luciferase, higher = more signal, called active from +8 up or from −8 down
[9] = small molecules captured by biotinylated probe aFST – biochemical, small-molecule microarray, fluorescence 635/667, stem cell growth factor project, primary screen (AID 1086); conditions: higher = more signal;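 further: score merges 667 nm fluorescence with signal-to-noise of each printed compound spot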
[10] = binders of probe aHhip on microarray, primary screen, stem cell growth factor project, biochemical, small-molecule microarray, fluorescence 635/667 (AID 1087); conditions: higher = more signal;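 further: score merges spot fluorescence at 667nm with spot signal to noise ratio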

| SMILES | composite z-score [1] | composite z-score [2] | composite z-score [3] | composite z-score [4] | composite z-score [5] | composite z-score [6] | composite z-score [7] | z-score [8] | composite z-score [9] | composite z-score [10] |
| --- | --- | --- | --- | --- | --- | --- | --- | --- | --- | --- |
| COC(=O)[C@@]1(Cc2ccc(OC)cc2)[C@H]2c3cc(C(=O)N(C)C)n(Cc4c(CO)[nH]cc(C)c4=O)c3C[C@H]2CN1C(=O)c1ccccc1 | 0.466 | 0.249 | -0.015 | -0.112 | 1.56 | 2.09 | 1.37 | 2.07 (inactive) | 1.47 | 1.81 |
| COc1ccc([Si](C)(C)[C@H]2[C@H](CCO)O[C@@]3(C(=O)N(Cc4ccccc4)c4ccc(NC(=O)[C@H](C)O)cc43)[C@@H]2C)cc1 | -0.0382 | 0.394 | -0.0653 | 1.12 | 0.855 | 0.638 | 1.18 | -3.18 (inactive) | 0.239 | 0.126 |
| C=CCNC(=O)[C@H]1[C@@H]2C(=O)O[C@@H](c3ccccc3)[C@@H](c3ccccc3)N2[C@@H](c2ccc(OCCO)cc2)[C@]12C(=O)Nc1ccc(C#Cc3ccc(OC)cc3)cc12 | -0.179 | 0.897 | 0.0566 | 0.705 | 1.46 | 1.52 | 1.22 | 0.744 (inactive) | 0.624 | 0.289 |
| COc1ccc(C(=O)Nc2cccc(CN3C(=O)[C@]4(O[C@H](CC(=O)N(CCO)Cc5ccccc5)[C@@H]([Si](C)(C)c5ccc(OC)cc5)[C@@H]4C)c4ccccc43)c2)cc1 | -0.211 | 0.333 | -0.0695 | 0.792 | 0.784 | 0.61 | 0.958 | -1.07 (inactive) | -0.16 | 0.2 |
| C[N+](C)(C)CCCC[C@@H]1NC(=O)[C@H]2C[C@@H](C(=O)O)[C@@H](c3ccc(O)cc3)N2C1=O | 0.348 | 0.211 | -0.133 | -0.0114 | 0.288 | 0.45 | 1.3 | 4.06 (inactive) | -0.166 | -0.199 |
| COCCOC(=O)N1C(=O)[C@@]2(c3cc(C#CC4=CCCCC4)ccc31)[C@H](C(=O)N1CCCCCCC1)[C@H]1C(=O)O[C@H](c3ccccc3)[C@H](c3ccccc3)N1[C@@H]2c1ccccc1OCCO | 2.57 | 0.571 | 0.0328 | 0.271 | 1.08 | 1.11 | 1.18 | 0.927 (inactive) | 2.04 | 0.33 |
| C=C(CCCC)C(=O)CC[C@@H](OC(C)=O)c1ccc(OCCO)cc1 | 0.0324 | 1.11 | -0.0909 | 1.01 | -0.626 | 0.409 | 1.02 | -0.0798 (inactive) | 0.0685 | -0.134 |
